The target of one assay is Albumin (Bos taurus) (UniProt P02769). Nature of the assay: bovine serum albumin binders on microarray, profiling panel, artefact control for SMM control protein annotation, biochemical, small-molecule microarray, Alexa647 label, 635/667 nm fluorescence (AID 1118).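 Also: score merges 667 nm emission intensity and signal-to-noise per printed compound spot.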 Conditions: BSA-A647 binding, fluorescence 635 nm, higher = more signal.
Assay [1] is described as follows: small-molecule microarray binders of probe aXIP, primary screen, biochemical, NeuroSMM set, 635/667 nm fluorescence (AID 1119).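 Also: probe is the protein aXip251-270 applied at 1 µg/mL to compound-printed slides; binding of probe to printed compounds measured as 667 nm fluorescence plus signal to noise.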 The note with it: higher = more signal, called active from +8 up or from −8 down.
Assay [2] is described as follows: small-molecule binders of probe aNOTCH3, primary screen, biochemical, small-molecule microarray, 635/667 nm fluorescence (AID 1120).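 Also: probe is a biotin-tagged antibody raised against NOTCH3 rather than NOTCH3 protein; score merges spot fluorescence near 667 nm with spot signal to noise.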 The note with it: higher = more signal.
A short description of assay [3]: small-molecule binders of probe aNOTCH2, primary screen, biochemical, small-molecule microarray, 635/667 nm fluorescence (AID 1121).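 Also: score merges feature fluorescence read at 667 nm with its signal to noise.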 Conditions: higher = more signal.
Assay [4] addresses Carbonic anhydrase 2 (Homo sapiens) (UniProt P00918). Nature of the assay: CAII small-molecule binders, profiling panel, biochemical, small-molecule microarray, Alexa647-labelled CAII (AID 1122). Conditions: CAII-A647 binding fluorescence, higher = more signal.
Assay [5] can be described thus: COS7 lysate on small-molecule microarray, probe aHis, 635 nm (AID 1123).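 Also: z-score combines 667nm fluorescence intensity with signal-to-noise per printed compound spot.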 The note with it: COS7 cell lysate, fluorescence, higher = more signal.
Assay [6] in a line: compound binding in COS7 lysate, probe aLAP1, primary screen, cell lysate, small-molecule microarray (AID 1124).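 Also: lysate comes from COS7 cells expressing LAP1 and is applied at 0.3 µg/mL; score merges spot fluorescence near 667 nm with signal-to-noise over triplicate slides.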 Conditions: probe aLAP1, fluorescence, higher = more signal.
The next assay concerns Sam68 (KHDRBS1). The assay can be described thus: Sam68 small-molecule binders, primary screen, biochemical, small-molecule microarray, 635 nm fluorescence (AID 1125).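 Also: score merges 667 nm channel intensity with signal to noise over triplicate slides.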 Conditions: small-molecule microarray binding, higher = more signal.
The test system of assay [7] is Chordin-like protein 2 (CHRDL2). Nature of the assay: CHRDL2 small-molecule binders, primary screen, biochemical, small-molecule microarray, 635 nm fluorescence (AID 1126).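 Also: printed compound slides probed with Chrdl2 protein at 4 µg/mL for 1 h at 4 C; score merges 667 nm emission intensity with signal to noise over three replicate slides.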 The note with it: small-molecule microarray binding, fluorescence 635 nm; higher = more signal.
The target in assay [8] is Concanavalin-A (Canavalia ensiformis) (UniProt P02866). The assay can be described thus: ConA small-molecule binders, primary screen, artefact control for SMM control protein annotation, biochemical, small-molecule microarray, Alexa647 label, 635 nm (AID 1127).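 Also: z combines 667 nm emission intensity with signal-to-noise across three replicate slides.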 The note with it: ConA-A647 binding fluorescence, higher = more signal.
Assay [9] is described as follows: anti-His antibody binders, primary screen, artefact control for SMM control protein annotation, biochemical, small-molecule microarray, 635 nm fluorescence (AID 1128).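 Also: score merges feature fluorescence with signal-to-noise for each printed compound spot.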 The note with it: anti-His Alexa647 antibody binding, higher = more signal.
The subject of assay [10] is Human papillomavirus type 1a E7 protein (residues 1-88). The assay can be described thus: HPV1a E7 small-molecule binders, primary screen, biochemical, small-molecule microarray, residues 1-88, 635 nm (AID 1129). Conditions: small-molecule microarray binding, fluorescence 635 nm; higher = more signal.
The target in assay [11] is Focal adhesion kinase 1 (Homo sapiens) (UniProt Q05397). The assay can be described thus: small-molecule microarray binders of FAK, primary screen, biochemical, 635/667 nm fluorescence, BSA, DTT (AID 1130).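 Also: composite of spot emission at 667 nm and signal to noise over triplicate slides.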 Conditions: PTK2 binding, 635 nm fluorescence, higher = more signal.
The test system of assay [12] is Fibrinogen (Alexa647-labelled). Nature of the assay: fibrinogen binders on compound microarrays, profiling panel, artefact control for SMM control-protein annotation, biochemical, small-molecule microarray, 635/667 nm fluorescence (AID 1131).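 Also: z-score merges 667 nm fluorescence with per-spot signal-to-noise over triplicate slides.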 The note with it: fibrinogen-A647 binding fluorescence, higher = more signal.
Assay [13] concerns the target Follistatin (Homo sapiens) (UniProt P19883). The assay can be described thus: follistatin binders on small-molecule microarrays, primary screen, biochemical, small-molecule microarray, 635/667 nm fluorescence (AID 1132). Conditions: FST binding, 635 nm fluorescence, higher = more signal.
For assay [14], the target named is Fibroblast growth factor 2 (Homo sapiens) (UniProt P09038). Nature of the assay: FGF2 binders on small-molecule microarrays, primary screen, biochemical, small-molecule microarray, 635/667 nm fluorescence (AID 1133). The note with it: small-molecule microarray binding, FGF2, fluorescence 635/667; higher = more signal.
The nature of assay [15]: mitochondrial membrane potential change in A549 cells, profiling panel, cell-based, JC-1 fluorescence, basal, 24 h, 100 nL (AID 1138).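 Also: A549 lung adenocarcinoma cells under basal conditions with no added stimulus; test concentration not given here.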 The note with it: higher = more signal.
Another assay deals with Lefty1. The assay can be described thus: Lefty1 binders on small-molecule microarrays, primary screen, biochemical, small-molecule microarray, 635/667 nm fluorescence (AID 1139). The note with it: small-molecule microarray binding, fluorescence 635/667; higher = more signal.
Assay [16] concerns wheat germ agglutinin (Triticum aestivum), Alexa647-labelled. The assay can be described thus: wheat germ agglutinin binders on compound microarrays, profiling panel, artefact control for SMM control-protein annotation, biochemical, small-molecule microarray, 635/667 nm fluorescence (AID 1140).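 Also: score merges 667 nm feature emission with signal to noise over triplicate slides.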 The note with it: WGA-A647 binding, 635 nm fluorescence, higher = more signal.
In assay [17] the target is Luciferin 4-monooxygenase (Photinus pyralis) (UniProt P08659). The assay can be described thus: firefly luciferase enzyme inhibitors, primary screen, biochemical, luminescence, purified enzyme, 2006 set (AID 1141).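 Also: cell-free assay with purified firefly luciferase at 100 ng per well in PBS; test concentration not given here.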 Conditions: SteadyGlo luminescence, 30 min, higher = more signal, called active from +8 up or from −8 down.

Molecules are shown by their SMILES. Calls of active or inactive are those of the source.

Sequence of Concanavalin-A (Canavalia ensiformis) (P02866 whole entry, looked up): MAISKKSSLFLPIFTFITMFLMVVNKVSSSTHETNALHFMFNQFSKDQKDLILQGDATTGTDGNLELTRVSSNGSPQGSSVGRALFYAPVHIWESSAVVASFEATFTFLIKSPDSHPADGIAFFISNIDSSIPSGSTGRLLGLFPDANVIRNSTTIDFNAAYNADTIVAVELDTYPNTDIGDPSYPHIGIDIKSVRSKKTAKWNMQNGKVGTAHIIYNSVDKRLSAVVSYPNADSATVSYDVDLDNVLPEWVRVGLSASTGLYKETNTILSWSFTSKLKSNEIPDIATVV
Sequence of Albumin (Bos taurus) (P02769 whole entry, looked up): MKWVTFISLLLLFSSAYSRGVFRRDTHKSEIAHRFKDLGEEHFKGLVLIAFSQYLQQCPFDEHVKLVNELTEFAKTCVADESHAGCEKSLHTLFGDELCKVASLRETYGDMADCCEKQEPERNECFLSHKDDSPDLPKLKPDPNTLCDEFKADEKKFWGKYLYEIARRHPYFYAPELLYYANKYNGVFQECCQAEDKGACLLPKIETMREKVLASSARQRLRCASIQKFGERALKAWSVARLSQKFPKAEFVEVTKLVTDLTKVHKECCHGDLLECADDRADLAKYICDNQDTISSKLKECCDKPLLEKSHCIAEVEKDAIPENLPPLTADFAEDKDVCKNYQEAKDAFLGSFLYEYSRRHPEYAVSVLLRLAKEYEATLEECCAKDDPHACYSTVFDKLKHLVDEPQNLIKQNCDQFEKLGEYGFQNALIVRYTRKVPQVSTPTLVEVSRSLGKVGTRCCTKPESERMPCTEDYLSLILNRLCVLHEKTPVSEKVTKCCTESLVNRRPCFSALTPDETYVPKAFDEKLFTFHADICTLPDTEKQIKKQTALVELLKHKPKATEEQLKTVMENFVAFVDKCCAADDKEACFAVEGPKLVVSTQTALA
Sequence of Focal adhesion kinase 1 (Homo sapiens) (Q05397 whole entry, looked up): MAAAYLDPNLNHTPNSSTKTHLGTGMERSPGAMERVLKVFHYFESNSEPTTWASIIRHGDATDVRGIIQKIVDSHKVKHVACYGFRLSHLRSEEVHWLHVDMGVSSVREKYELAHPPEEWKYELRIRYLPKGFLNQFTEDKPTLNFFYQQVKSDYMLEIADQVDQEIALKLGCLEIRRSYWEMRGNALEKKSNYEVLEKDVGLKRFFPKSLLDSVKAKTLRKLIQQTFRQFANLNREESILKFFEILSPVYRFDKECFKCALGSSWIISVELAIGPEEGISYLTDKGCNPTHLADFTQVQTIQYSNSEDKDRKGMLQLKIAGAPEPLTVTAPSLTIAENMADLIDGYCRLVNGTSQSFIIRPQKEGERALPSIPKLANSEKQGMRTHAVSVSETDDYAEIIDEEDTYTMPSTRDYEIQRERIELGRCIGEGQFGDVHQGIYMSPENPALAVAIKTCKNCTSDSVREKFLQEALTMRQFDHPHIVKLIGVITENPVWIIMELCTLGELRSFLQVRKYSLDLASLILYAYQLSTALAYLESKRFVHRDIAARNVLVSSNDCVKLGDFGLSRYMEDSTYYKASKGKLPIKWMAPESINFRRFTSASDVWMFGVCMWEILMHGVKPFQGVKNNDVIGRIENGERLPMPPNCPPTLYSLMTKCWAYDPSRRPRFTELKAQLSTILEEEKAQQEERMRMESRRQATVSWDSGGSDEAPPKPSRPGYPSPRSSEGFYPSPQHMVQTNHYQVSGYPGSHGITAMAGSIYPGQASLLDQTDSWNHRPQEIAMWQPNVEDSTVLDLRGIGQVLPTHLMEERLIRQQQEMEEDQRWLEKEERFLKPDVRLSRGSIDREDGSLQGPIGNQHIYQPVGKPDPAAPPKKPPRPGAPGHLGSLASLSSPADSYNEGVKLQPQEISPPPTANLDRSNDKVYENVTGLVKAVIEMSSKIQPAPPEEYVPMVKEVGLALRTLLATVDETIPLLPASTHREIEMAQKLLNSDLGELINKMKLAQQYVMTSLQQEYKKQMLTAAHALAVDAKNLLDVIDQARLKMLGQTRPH
Sequence of Fibroblast growth factor 2 (Homo sapiens) (P09038 whole entry, looked up): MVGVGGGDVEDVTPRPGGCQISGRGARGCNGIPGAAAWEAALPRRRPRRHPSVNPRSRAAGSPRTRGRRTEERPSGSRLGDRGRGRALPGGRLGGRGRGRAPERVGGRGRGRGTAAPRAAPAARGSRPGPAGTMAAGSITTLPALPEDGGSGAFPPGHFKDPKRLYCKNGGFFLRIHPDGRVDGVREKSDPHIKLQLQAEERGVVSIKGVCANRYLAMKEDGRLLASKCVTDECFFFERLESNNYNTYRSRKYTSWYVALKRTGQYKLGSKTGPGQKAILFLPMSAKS
Sequence of Luciferin 4-monooxygenase (Photinus pyralis) (P08659 whole entry, looked up): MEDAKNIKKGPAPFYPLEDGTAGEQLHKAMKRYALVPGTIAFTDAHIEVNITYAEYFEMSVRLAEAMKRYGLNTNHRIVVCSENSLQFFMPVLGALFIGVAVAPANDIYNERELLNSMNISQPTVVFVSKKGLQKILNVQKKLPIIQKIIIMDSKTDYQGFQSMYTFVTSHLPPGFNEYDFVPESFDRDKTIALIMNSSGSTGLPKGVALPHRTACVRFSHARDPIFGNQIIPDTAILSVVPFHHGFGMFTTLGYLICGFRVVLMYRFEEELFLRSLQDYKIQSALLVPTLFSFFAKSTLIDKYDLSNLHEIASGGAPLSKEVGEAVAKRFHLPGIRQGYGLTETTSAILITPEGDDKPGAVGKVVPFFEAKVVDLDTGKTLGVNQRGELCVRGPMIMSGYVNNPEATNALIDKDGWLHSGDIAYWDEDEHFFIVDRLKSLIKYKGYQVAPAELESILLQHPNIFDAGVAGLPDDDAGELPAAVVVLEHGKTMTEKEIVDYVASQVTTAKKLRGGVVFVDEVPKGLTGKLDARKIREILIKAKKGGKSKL
Sequence of Follistatin (Homo sapiens) (P19883 whole entry, looked up): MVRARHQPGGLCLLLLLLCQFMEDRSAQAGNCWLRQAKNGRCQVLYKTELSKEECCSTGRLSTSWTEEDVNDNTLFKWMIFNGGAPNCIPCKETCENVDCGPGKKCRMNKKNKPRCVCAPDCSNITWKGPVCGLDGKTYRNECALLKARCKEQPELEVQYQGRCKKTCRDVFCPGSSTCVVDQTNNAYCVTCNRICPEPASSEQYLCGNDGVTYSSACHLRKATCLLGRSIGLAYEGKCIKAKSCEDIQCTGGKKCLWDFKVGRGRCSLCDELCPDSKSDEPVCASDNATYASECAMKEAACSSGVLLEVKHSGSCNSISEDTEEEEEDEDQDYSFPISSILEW

As for `C=CCNC(=O)[C@@H]1[C@H]2C(=O)O[C@H](c3ccccc3)[C@H](c3ccccc3)N2[C@H](c2ccc(O)cc2)[C@@]12C(=O)N(C(=O)OCCOC)c1ccc(C#CC3(O)CCCCCC3)cc12`, the composite z-score in the assay with Albumin (Bos taurus) was -0.632; in assay [2], -0.416; in assay [3], -0.153; in assay [4], -0.742; in assay [5], -0.642; in [6], -0.547. The composite z-score in the assay with Sam68 (KHDRBS1) is -0.669; in assay [7], -2.57; in assay [8], -0.533; in [9], -0.461; in assay [10], -1.32; in assay [11] it was -0.365. Moreover, the composite z-score is -2.02 in [12]; -1.01 in assay [13]; -1.93 in [14]; -0.624 in the assay with Lefty1; -0.556 in [16]. Besides, in assay [1], the composite Z-score is -0.245 (inactive). Besides, the z-score is 0.426 in [15] and 0.779 (inactive) in assay [17].
Consider `CCOC(=O)c1ccc(NC(=O)O[C@H]2[C@H](OC(=O)Nc3ccc4c(c3)OCO4)[C@@H](OC(=O)Nc3ccc4c(c3)OCO4)[C@@H](OC)O[C@@H]2CO)cc1`, for which the composite z-score with Albumin (Bos taurus) was 0.862; in assay [2] it was 0.291; in assay [3] it was -0.0226; in [4], 0.516; in assay [5], 2.56; in [6] it was 0.535. Also, the composite z-score was found to be 1.31 in the assay on Sam68 (KHDRBS1); 0.0612 in [7]; 1.14 in [8]; 2.28 in assay [9]; 1.22 in assay [10]; 0.891 in assay [11]. In addition, the composite z-score worked out at 0.992 in assay [12]; 1.26 in assay [13]; 1.12 in [14]; 0.793 in the assay with Lefty1; 1.16 in assay [16]. For the same molecule, the composite Z-score in [1] is 0.805 (inactive). The z-score in assay [15] is -1.05; in assay [17], -7.83 (inactive).
As to `CC(C)OC(=O)C=C1C[C@@H](c2ccc(C(F)(F)F)cc2)O[C@@H](c2ccc(C(F)(F)F)cc2)O1`, the composite z-score in the assay with Albumin (Bos taurus) is 0.856; in assay [2] it was -0.102; in assay [3], -0.128; in assay [4] it was 0.717; in assay [5], 2.61; in [6], 0.35. In addition, the composite z-score with Sam68 (KHDRBS1) was 0.886; in assay [7], -0.782; in assay [8], 1.09; in assay [9] it was 0.751; in assay [10], 1.25; in [11] it was 1.04. Moreover, the composite z-score in assay [12] is 0.907; in [13] it was -0.0691; in assay [14], -0.46; in the assay with Lefty1 it was -0.0747; in [16], 1.21. For the same molecule, in assay [1], the composite Z-score is -0.451 (inactive). Besides, the z-score was -0.0127 in assay [15] and -0.478 (inactive) in [17].
For `C=C(/C(=C/C[C@H](OC(C)=O)c1ccccc1OCCO)c1cc(C(=O)OC)ccc1OC)C(C)C`, the composite z-score with Albumin (Bos taurus) is 0.469; in assay [2] it was -0.0782; in [3], -0.173; in assay [4], 0.491; in assay [5], 1.26; in assay [6] it was -0.0654. The composite z-score in the assay on Sam68 (KHDRBS1) was 0.527; in assay [7], -0.152; in assay [8], 0.548; in assay [9], 2.68; in [10], 0.278; in [11], -0.164. Also, the composite z-score in [12] was determined as 0.0823; in [13], 0.494; in [14] it was 0.428; in the assay with Lefty1, 0.501; in [16] it was 0.151. Moreover, the composite Z-score in assay [1] was -0.0127 (inactive). Besides, the z-score in [15] was -0.139; in assay [17], -0.475 (inactive).
For `COC(=O)[C@@]1(Cc2ccc(OC)cc2)[C@H]2c3cc(C(=O)N(C)C)n(Cc4ccc(Cl)c(C(F)(F)F)c4)c3C[C@H]2CN1C(=O)c1ccccc1`, the composite z-score with Albumin (Bos taurus) worked out at 0.962; in [2], 0.406; in [3], 0.29; in assay [4] it was 0.377; in [5] it was 2.65; in [6], 0.0516. Also, the composite z-score with Sam68 (KHDRBS1) is 1.26; in assay [7], -0.763; in assay [8], 0.952; in assay [9] it was 1.99; in assay [10] it was 1.22; in assay [11], 0.71. Further, the composite z-score in [12] is 0.982; in assay [13], 0.655; in [14], -0.451; in the assay on Lefty1, -0.68; in assay [16], 1.22. The composite Z-score in assay [1] was 0.579 (inactive). The z-score in assay [15] was 0.0187; in assay [17] it was 1.65 (inactive).

The values are drawn from PubChem BioAssay.
